PubChem BioAssay
Activity calls are given as the source filed them.

Tests used:
[1] = E. coli DRC41 culture turbidity changes, primary screen, E. coli filamentation inducer project, strain DRC41, OD650, 48 h (AID 1152);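 also: E. coli MC1000 strain DRC41 lacking acrAB efflux pump and sulA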; details: E. coli DRC41 (acrAB sulA), higher = more signal, called active from +8 up or from −8 down
[2] = small-molecule binders of probe aLefty1, primary screen, biochemical, small-molecule microarray, 635/667 nm fluorescence (AID 1153); details: higher = more signal;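 also: score merges spot fluorescence with signal-to-noise ratio from the scanned slide images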
[3] = PSAC antagonists in infected red cells, primary screen, cell-based, P. falciparum Indochina, OD700, 1 h (AID 1154); details: P. falciparum Indochina infected RBC osmotic lysis, higher = more signal, called active from +8 up or from −8 down
[4] = PSAC antagonists in infected red cells, primary screen, cell-based, P. falciparum Indochina, OD700, 2 h (AID 1155);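 also: lysis reports solute entry through the parasite surface anion channel PSAC; channel blockers reduce lysis of infected cells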; details: P. falciparum Indochina infected erythrocytes, osmotic lysis OD700; higher = more signal, called active from +8 up or from −8 down
[5] = osmotic lysis modulators in infected erythrocytes, primary screen, PSAC antagonist project, cell-based, P. falciparum Indochina, OD700, 3 h (AID 1156); details: higher = more signal, called active from +8 up or from −8 down
[6] = PSAC antagonists in infected red cells, primary screen, cell-based, P. falciparum Indochina, OD700, 18 h (AID 1157); details: P. falciparum Indochina infected erythrocytes, osmotic lysis OD700, 18 h; higher = more signal, called active from +8 up or from −8 down
[7] = modulators of S6 phosphorylation in cells, primary screen, cell-based, A549, cytoblot, luminescence, serum-stimulated (AID 1158); details: A549 phospho-S6 cytoblot, 5 h, higher = more signal;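 also: serum-stimulated A549 lung adenocarcinoma cells; signal is phosphorylated S6 detected by cytoblot immunostaining with HRP secondary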
[8] = biological target: NADPH oxidase 2 (Homo sapiens) (UniProt P04839); test: NOX2-dependent H2O2 signal modulators, primary screen, NOX inhibitor project, cell-based, HEK293-NOX2, PMA-stimulated, Amplex Red fluorescence (AID 1159); details: 45 min, higher = more signal, called active from +8 up or from −8 down; also: test concentration not given here
[9] = biological target: NADPH oxidase 4 (Homo sapiens) (UniProt Q9NPH5); test: NOX4-dependent H2O2 signal modulators, primary screen, NOX inhibitor project, cell-based, HEK293-NOX4, tetracycline-induced, Amplex Red fluorescence (AID 1160); details: 45 min, higher = more signal, called active from +8 up or from −8 down
[10] = biological target: NADPH oxidase 5 (Homo sapiens) (UniProt Q96PH1); test: NOX5-dependent H2O2 signal modulators, primary screen, NOX inhibitor project, cell-based, HEK293-NOX5, Amplex Red fluorescence (AID 1161); details: HEK293-NOX5, ionomycin, 45 min, higher = more signal
[11] = A549 cell viability effects, profiling panel, calcein-AM fluorescence, 48 h, basal (AID 1162); details: higher = more signal; also: test concentration not given here
[12] = adipocyte viability effects, profiling panel, cell-based, 3T3-L1 adipocytes, calcein-AM fluorescence, 48 h, basal (AID 1163); details: 3T3-L1 adipocytes viability, higher = more signal; also: test concentration not given here
[13] = HepG2 cell viability effects, profiling panel, calcein-AM fluorescence, 48 h, basal (AID 1164); details: higher = more signal; also: test concentration not given here
[14] = MM1S cell viability effects, profiling panel, calcein-AM fluorescence, 48 h, basal (AID 1165); details: higher = more signal;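 also: viability of MM1S multiple myeloma cells under basal unstimulated conditions; test concentration not given here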
[15] = basal RPMI8226 viability, no added stimulus, profiling panel, cell-based, calcein-AM fluorescence, 48 h, PK04 Diversity Set (AID 1166); details: RPMI8226 myeloma viability, higher = more signal;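 also: cells grown under basal conditions without added stimulus; test concentration not given here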
[16] = basal HepG2 mitochondrial membrane potential changes, profiling panel, cell-based, JC-1 fluorescence, 24 h, 100 nL compound (AID 1167); details: higher = more signal; also: test concentration not given here
[17] = basal 3T3-L1 adipocyte mitochondrial potential changes, profiling panel, cell-based, JC-1 fluorescence, 3T3-L1 adipocytes, 24 h, 100 nL compound (AID 1168); details: JC-1 mitochondrial fluorescence, higher = more signal, called active from +8 up or from −8 down; also: test concentration not given here
[18] = basal RPMI8226 mitochondrial membrane potential changes, profiling panel, cell-based, JC-1 fluorescence, 24 h, 100 nL compound (AID 1169); details: RPMI8226 myeloma, JC-1 mitochondrial potential fluorescence, higher = more signal; also: test concentration not given here
[19] = basal MM1S mitochondrial membrane potential changes, profiling panel, cell-based, JC-1 fluorescence, 24 h, 100 nL compound (AID 1170); details: higher = more signal; also: test concentration not given here
[20] = A549 lung cancer cell viability effects, profiling panel, resazurin fluorescence, 24 h, PK04 Diversity Set (AID 1171); details: higher = more signal, called active from +8 up or from −8 down; also: test concentration not given here

NADPH oxidase 2 (Homo sapiens), sequence (P04839 whole entry, looked up): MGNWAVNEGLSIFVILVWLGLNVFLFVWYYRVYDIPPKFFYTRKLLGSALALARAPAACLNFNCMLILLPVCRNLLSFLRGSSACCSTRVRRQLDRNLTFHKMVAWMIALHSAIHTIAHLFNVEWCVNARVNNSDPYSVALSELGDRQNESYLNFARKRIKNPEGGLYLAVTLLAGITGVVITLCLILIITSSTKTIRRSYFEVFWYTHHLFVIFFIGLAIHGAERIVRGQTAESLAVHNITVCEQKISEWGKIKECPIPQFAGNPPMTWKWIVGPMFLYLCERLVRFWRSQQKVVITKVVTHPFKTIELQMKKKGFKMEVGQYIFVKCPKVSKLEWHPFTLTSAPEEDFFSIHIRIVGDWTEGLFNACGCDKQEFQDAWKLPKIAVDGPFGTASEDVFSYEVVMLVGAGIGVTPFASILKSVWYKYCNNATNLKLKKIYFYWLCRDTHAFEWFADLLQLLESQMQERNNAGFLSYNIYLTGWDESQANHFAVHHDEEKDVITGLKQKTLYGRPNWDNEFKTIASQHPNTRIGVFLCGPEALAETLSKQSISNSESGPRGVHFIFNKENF
NADPH oxidase 5 (Homo sapiens), sequence (Q96PH1 whole entry, looked up): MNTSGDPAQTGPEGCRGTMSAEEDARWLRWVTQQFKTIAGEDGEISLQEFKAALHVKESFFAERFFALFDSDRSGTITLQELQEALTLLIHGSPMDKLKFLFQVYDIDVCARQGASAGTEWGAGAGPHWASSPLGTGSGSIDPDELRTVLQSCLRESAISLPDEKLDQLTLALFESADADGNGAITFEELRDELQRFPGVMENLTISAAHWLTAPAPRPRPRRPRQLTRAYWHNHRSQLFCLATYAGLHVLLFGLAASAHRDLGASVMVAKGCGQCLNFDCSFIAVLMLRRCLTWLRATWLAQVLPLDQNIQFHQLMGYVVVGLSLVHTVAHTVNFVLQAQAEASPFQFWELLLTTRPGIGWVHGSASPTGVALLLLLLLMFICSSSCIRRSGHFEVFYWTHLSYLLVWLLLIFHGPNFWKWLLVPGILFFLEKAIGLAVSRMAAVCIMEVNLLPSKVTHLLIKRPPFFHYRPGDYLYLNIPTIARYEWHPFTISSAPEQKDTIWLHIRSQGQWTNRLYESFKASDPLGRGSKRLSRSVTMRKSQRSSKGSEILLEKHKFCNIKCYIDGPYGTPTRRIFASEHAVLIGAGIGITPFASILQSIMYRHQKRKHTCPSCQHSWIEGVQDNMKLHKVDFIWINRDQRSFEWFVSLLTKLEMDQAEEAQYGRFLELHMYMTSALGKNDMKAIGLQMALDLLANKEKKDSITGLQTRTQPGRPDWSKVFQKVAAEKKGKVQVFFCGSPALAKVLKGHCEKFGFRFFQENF
NADPH oxidase 4 (Homo sapiens), sequence (Q9NPH5 whole entry, looked up): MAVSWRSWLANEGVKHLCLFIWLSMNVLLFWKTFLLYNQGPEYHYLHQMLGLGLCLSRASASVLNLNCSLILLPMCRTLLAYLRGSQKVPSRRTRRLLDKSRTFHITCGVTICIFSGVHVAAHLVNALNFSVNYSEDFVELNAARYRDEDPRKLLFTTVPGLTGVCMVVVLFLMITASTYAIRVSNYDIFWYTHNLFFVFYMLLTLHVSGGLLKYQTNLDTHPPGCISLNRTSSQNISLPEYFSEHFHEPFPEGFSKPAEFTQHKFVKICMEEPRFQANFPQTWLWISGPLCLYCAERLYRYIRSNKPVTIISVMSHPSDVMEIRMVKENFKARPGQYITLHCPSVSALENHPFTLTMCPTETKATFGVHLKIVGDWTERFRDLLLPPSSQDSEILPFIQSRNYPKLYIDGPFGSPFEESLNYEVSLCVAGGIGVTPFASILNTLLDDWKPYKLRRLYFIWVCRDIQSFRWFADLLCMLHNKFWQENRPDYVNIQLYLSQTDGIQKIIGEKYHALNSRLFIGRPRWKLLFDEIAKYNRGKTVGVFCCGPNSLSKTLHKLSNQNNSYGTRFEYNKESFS

Row | SMILES | z-score [1] | composite z-score [2] | z-score [3] | z-score [4] | z-score [5] | z-score [6] | z-score [7] | z-score [8] | z-score [9] | z-score [10] | z-score [11] | z-score [12] | z-score [13] | z-score [14] | z-score [15] | z-score [16] | z-score [17] | z-score [18] | z-score [19] | z-score [20]
1 | CC(C)c1ccc(NN2C(C(O)c3c(F)cccc3Cl)C=CC3C(=O)N(c4ccccc4)C(=O)C32)cc1 (stereo not given) | -2.03 (inactive) | 1.22 | 2.86 (inactive) | 1.18 (inactive) | 1.12 (inactive) | 1.02 (inactive) | -1.02 | -1.38 (inactive) | -5.38 (inactive) | -4.14 | -0.755 | 0.205 | -0.314 | -0.414 | -1.32 | -2.03 | -2.25 (inactive) | -0.738 | 0.584 | -1.71 (inactive)
2 | COc1ccc([Si](C)(C)[C@@H]2[C@@H](CC(=O)N(CCO)Cc3ccccc3)O[C@]3(C(=O)N(C)c4ccccc43)[C@H]2C)cc1 | -0.733 (inactive) | 0.31 | 11.8 (active) | 2.07 (inactive) | -0.87 (inactive) | 0.57 (inactive) | 0.388 | 0.406 (inactive) | 0.965 (inactive) | -1.21 | -0.664 | 0.349 | -1.58 | -2.68 | -3.74 | -0.494 | -1.44 (inactive) | -1.12 | -0.319 | -1.78 (inactive)
3 | CCCN1C(=O)[C@@]2(CCC(=O)OC(C)(C)C)N=C(c3ccc(OCCCO)cc3)O[C@H]2c2ccccc21 | 0.42 (inactive) | -0.358 | 35.9 (active) | 37.4 (active) | 3.51 (inactive) | 9.08 (active) | 0.237 | -2.74 (inactive) | -0.665 (inactive) | -1.96 | -1.32 | 1.24 | -2.09 | -3.47 | -4.43 | 0.6 | 2.43 (inactive) | -1.26 | -0.421 | -0.778 (inactive)
4 | CC(C)(C)OC(=O)CC[C@@]1(C(=O)NCCN2CCOCC2)N=C(c2ccc(OCCCO)cc2)O[C@@H]1c1ccccc1 | 1.18 (inactive) | 0.296 | 14.8 (active) | 1.8 (inactive) | 0.267 (inactive) | 0.813 (inactive) | 0.413 | 0.63 (inactive) | 1.03 (inactive) | 1.8 | 0.694 | 0.571 | 0.564 | 0.586 | 1.26 | -0.0256 | 0.66 (inactive) | -0.707 | -0.514 | -0.24 (inactive)
